Results from paper PMC4336329 (PLoS ONE, 2015).
About 2,200 (0.71%) of roughly 310,000 compounds showed an effect of 50% or more. Effects have a minus sign here. Only a selection was taken, and strong results are over-represented in it overall.

Target: human ether-à-go-go-related gene (hERG) potassium channel (human, UniProt Q12809)
Test: primary screen, population patch clamp on CHO cells stably expressing hERG; higher = less effect of the substance

Sequence of human ether-à-go-go-related gene (hERG) potassium channel (Q12809 whole entry, looked up): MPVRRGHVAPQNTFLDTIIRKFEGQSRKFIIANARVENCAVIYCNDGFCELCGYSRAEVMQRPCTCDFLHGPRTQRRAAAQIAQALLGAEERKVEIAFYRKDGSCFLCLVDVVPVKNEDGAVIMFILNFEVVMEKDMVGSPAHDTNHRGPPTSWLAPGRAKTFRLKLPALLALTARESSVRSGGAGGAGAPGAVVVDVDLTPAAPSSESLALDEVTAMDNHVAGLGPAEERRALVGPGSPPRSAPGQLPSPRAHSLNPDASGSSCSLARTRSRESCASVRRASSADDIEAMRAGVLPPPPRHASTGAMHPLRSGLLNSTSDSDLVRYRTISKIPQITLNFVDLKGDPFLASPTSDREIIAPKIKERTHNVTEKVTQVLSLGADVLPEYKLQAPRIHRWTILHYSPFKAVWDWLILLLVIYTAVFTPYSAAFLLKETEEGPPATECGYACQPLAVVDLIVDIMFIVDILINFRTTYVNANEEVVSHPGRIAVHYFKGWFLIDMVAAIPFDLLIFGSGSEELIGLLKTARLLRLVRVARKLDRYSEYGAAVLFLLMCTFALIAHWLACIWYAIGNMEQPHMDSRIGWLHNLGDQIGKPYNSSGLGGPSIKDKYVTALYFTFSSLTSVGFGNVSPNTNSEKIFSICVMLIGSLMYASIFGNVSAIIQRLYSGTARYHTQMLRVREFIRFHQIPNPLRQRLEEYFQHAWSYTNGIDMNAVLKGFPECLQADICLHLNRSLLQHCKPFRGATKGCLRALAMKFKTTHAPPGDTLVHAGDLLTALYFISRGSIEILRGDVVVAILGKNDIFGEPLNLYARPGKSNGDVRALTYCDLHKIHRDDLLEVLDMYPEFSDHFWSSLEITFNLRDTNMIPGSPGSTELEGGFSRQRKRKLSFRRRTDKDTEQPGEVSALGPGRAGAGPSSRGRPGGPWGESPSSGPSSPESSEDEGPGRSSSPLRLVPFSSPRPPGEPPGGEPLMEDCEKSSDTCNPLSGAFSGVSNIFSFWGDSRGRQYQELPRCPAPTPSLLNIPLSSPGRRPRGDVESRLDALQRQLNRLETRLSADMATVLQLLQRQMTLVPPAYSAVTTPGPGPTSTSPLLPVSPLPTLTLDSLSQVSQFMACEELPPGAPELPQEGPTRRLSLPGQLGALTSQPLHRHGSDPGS

First: O=C(NCCN1CCN(S(=O)(=O)c2ccccc2)CC1)C(=O)Nc1ccc(F)cc1
Second: CC(=O)Nc1ccc(S(=O)(=O)NCC(=O)OCC(=O)N2CCc3ccccc32)cc1
The “hERG current change (%, negative = inhibition) at 1uM” value of the first is higher: 8.68% for the first, 2.85% for the second.

First: O=C(CN1C(=O)c2cccc3cccc(c23)C1=O)NCCCO
Second: CCCC(=O)Nc1nc2ccc(NC(=O)c3ccccc3F)cc2s1
The “hERG current change (%, negative = inhibition) at 1uM” value of the first is lower: 9.32% for the first, 14.1% for the second.

Compared with `COc1ccccc1NC(=O)N1CCN(c2ccc3nnc(-c4ccc(F)cc4)n3n2)CC1`, `Cc1ccc(COc2coc(CN3CCN(C(=O)c4ccco4)CC3)cc2=O)cc1` is lower in “hERG current change (%, negative = inhibition) at 1uM” value: 13.5% for the first, -16.4% for the second.

Going from `OCC1(CCc2ccccc2)CCN(Cc2ccc3nsnc3c2)CC1` to `OCC1(Cc2ccc(Cl)cc2)CCN(Cc2ccc3nsnc3c2)CC1`, the “hERG current change (%, negative = inhibition) at 1uM” value rises from -69.1% to -6.01%.

Compared with `CC(C)CCN1CCN(Cc2ccc3nsnc3c2)CC1CCO` (stereo not drawn), `CC(C)=CCN1CCN(Cc2ccc3nsnc3c2)CC1CCO` (stereo not drawn) is higher in “hERG current change (%, negative = inhibition) at 1uM” value: -21.3% for the first, 4.93% for the second.

Compared with `CC(C)CCN1CCN(Cc2nc3ccccc3s2)CC1CCO` (stereo not drawn), `CC(C)CN1CCN(Cc2nc3ccccc3s2)CC1CCO` (stereo not drawn) is higher in “hERG current change (%, negative = inhibition) at 1uM” value: -8.09% for the first, -5.53% for the second.

Compared with `OCCC1CN(Cc2nc(-c3ccccc3)cs2)CCN1Cc1ccc(F)cc1` (stereo not drawn), `OCCC1CN(Cc2nc(-c3ccc(F)cc3)cs2)CCN1CCc1ccccc1` (stereo not drawn) is lower in “hERG current change (%, negative = inhibition) at 1uM” value: -47.1% for the first, -69.3% for the second.

Going from `OCCC1CN(Cc2nc3ccccc3s2)CCN1CCc1ccccc1` (stereo not drawn) to `OCCC1CN(Cc2nc(-c3ccccc3)cs2)CCN1CCc1ccccc1` (stereo not drawn), the “hERG current change (%, negative = inhibition) at 1uM” value rises from -58.3% to -42.8%.

Compared with `COc1ccc(CC2(CO)CCN(Cc3ccc4nsnc4c3)CC2)cc1`, `OCCC1CN(Cc2ccc3nsnc3c2)CCN1CCc1ccccc1` (stereo not drawn) is lower in “hERG current change (%, negative = inhibition) at 1uM” value: -4.45% for the first, -73.7% for the second.

Going from `O=C(N/N=C/c1ccc(-c2cccc([N+](=O)[O-])c2)o1)[C@H]1C[C@@H]1c1ccccc1` to `O=C(NC1CCN(Cc2cccc([N+](=O)[O-])c2)CC1)c1ccccc1`, the “hERG current change (%, negative = inhibition) at 1uM” value falls from 3.49% to -3.19%.

Going from `CCOC(=O)c1cnc(N)nc1C(F)(F)F` to `CCOCCCNc1nc(C(F)(F)F)nc2c1nnn2Cc1ccccc1Cl`, the “hERG current change (%, negative = inhibition) at 1uM” value rises from -2.92% to 15.9%.

Compared with `CCC(=O)NC(=S)Nc1ccc(NC(=O)COc2ccccc2)cc1`, `Cc1cccc(OCC(=O)NC(=S)Nc2ccc(S(=O)(=O)NC3CCCCC3)cc2)c1` is lower in “hERG current change (%, negative = inhibition) at 1uM” value: 19.7% for the first, 11.2% for the second.

Going from `COc1ccc(C(=O)N2CCN(C(C)=O)CC2)cc1S(=O)(=O)N1CCOCC1` to `COc1ccc(CCNC(=O)C2CCN(C(=O)c3ccc(OC)c(OC)c3)CC2)cc1`, the “hERG current change (%, negative = inhibition) at 1uM” value falls from 14.4% to 13.3%.

Compared with `COc1ccc(C(=O)NCc2ccc3c(c2)OCO3)c(OC)c1`, `COc1ccc(-c2nc(-c3ccc4c(c3)OCO4)[nH]c2-c2ccc(OC)cc2)cc1` is higher in “hERG current change (%, negative = inhibition) at 1uM” value: 13.6% for the first, 14.7% for the second.

First: COc1ccc2oc(=O)cc(CN3CCN(Cc4ccc(OC)c(OC)c4OC)CC3)c2c1
Second: COc1ccc(CN2CCN(Cc3cc(=O)oc4cc(C)ccc34)CC2)c(OC)c1OC
The “hERG current change (%, negative = inhibition) at 1uM” value of the first is higher: -2.05% for the first, -87.6% for the second.

Going from `Cc1ccc2c(CN3CCN(CCO)CC3)cc(=O)oc2c1` to `Cc1ccc2c(CN3CCN(Cc4ccccc4)CC3)cc(=O)oc2c1`, the “hERG current change (%, negative = inhibition) at 1uM” value falls from -52.1% to -84%.

Going from `Cc1ccc2c(CN3CCCCC3)cc(=O)oc2c1` to `Cc1ccc2c(CN3CCOCC3)cc(=O)oc2c1`, the “hERG current change (%, negative = inhibition) at 1uM” value falls from 6.38% to -6.01%.

Compared with `CCc1ccc2c(CN(CC)Cc3nc4ccccc4c(=O)[nH]3)cc(=O)oc2c1`, `CCN(Cc1nc2ccccc2c(=O)[nH]1)Cc1cc(=O)oc2cc(OC)ccc12` is higher in “hERG current change (%, negative = inhibition) at 1uM” value: -60.5% for the first, -25.6% for the second.

Compared with `O=c1cc(CN2CCN(Cc3ccccc3)CC2)c2ccc(O)cc2o1`, `O=c1cc(CN2CCN(Cc3ccccc3)CC2)c2cc(O)ccc2o1` is higher in “hERG current change (%, negative = inhibition) at 1uM” value: -79.7% for the first, -39.4% for the second.

Compared with `Cc1cc2oc(=O)cc(CN3CCN(Cc4ccccc4)CC3)c2cc1O`, `Cc1cc2oc(=O)cc(CN3CCN(Cc4ccccc4)CC3)c2cc1Cl` is higher in “hERG current change (%, negative = inhibition) at 1uM” value: -12.5% for the first, 0.748% for the second.

First: Cc1ccc2c(CN3CCC(C)CC3)cc(=O)oc2c1
Second: COC(=O)C1CCN(Cc2cc(=O)oc3cc(OC)ccc23)CC1
The “hERG current change (%, negative = inhibition) at 1uM” value of the first is higher: -1.03% for the first, -1.21% for the second.

Going from `CCN(Cc1nc2ccccc2c(=O)[nH]1)Cc1cc(=O)oc2cc(C)c(C)cc12` to `Cc1cc2oc(=O)cc(CN3CCN(Cc4ccc5c(c4)OCO5)CC3)c2cc1C`, the “hERG current change (%, negative = inhibition) at 1uM” value rises from -25.2% to 0.724%.

Compared with `COc1ccc(CNC(=O)CSc2nnc3c(n2)[nH]c2ccc(OC)cc23)cc1`, `COc1ccc(OC)c(CN2CCN(Cc3cc(=O)oc4cc(O)ccc34)CC2)c1` is lower in “hERG current change (%, negative = inhibition) at 1uM” value: 11.1% for the first, -67% for the second.

Compared with `Cc1ccc(NS(=O)(=O)c2cc(NC(=O)c3cc4c(s3)CCCC4)ccc2C)c(C)c1`, `COc1ccc(-c2cc(C)no2)cc1S(=O)(=O)N(C)c1ccc(C)c(C)c1` is higher in “hERG current change (%, negative = inhibition) at 1uM” value: 7.78% for the first, 9.2% for the second.

Going from `CCC1(CC)C(=O)NC(=O)NC1=NCCc1c[nH]c2ccccc12` to `CCN(CC)S(=O)(=O)c1ccc(NC(=O)COC(=O)c2c[nH]c(=O)[nH]c2=O)cc1`, the “hERG current change (%, negative = inhibition) at 1uM” value falls from 21.2% to 11.1%.

Compared with `Fc1cccc(CN2CCN(Cc3nc(CCc4ccccc4)no3)CC2)c1`, `Cc1ccc2oc(=O)cc(CN3CCN(Cc4ccccc4)CC3)c2c1` is lower in “hERG current change (%, negative = inhibition) at 1uM” value: 3.49% for the first, -18.6% for the second.

Going from `CCc1ccc2c(CN3CCOCC3)cc(=O)oc2c1` to `COc1ccc2oc(=O)cc(CN3CCOCC3)c2c1`, the “hERG current change (%, negative = inhibition) at 1uM” value rises from -4.5% to 10.4%.

First: CCc1ccc2c(CN3CCN(Cc4ccccc4)CC3)cc(=O)oc2c1
Second: CCc1ccc2oc(=O)cc(CN3CCN(Cc4ccccc4)CC3)c2c1
The “hERG current change (%, negative = inhibition) at 1uM” value of the first is lower: -84.6% for the first, -17.6% for the second.

Going from `Cc1cc(C)c2c(CN3CCN(Cc4ccc5c(c4)OCO5)CC3)cc(=O)oc2c1` to `Cc1cc(C)c2c(CN3CCN(Cc4ccc5c(c4)OCO5)CC3)cc(=O)oc2c1C`, the “hERG current change (%, negative = inhibition) at 1uM” value rises from -50.3% to 2.67%.

Going from `CN(C)C(=S)NC(=O)C12CC3(C)CC(C)(CC(C)(C3)C1)C2` to `CC(C)NC(=O)C1CCN(C2CCN(C(=O)c3cc4c(s3)CCCCC4)CC2)CC1`, the “hERG current change (%, negative = inhibition) at 1uM” value falls from 12.9% to 6.33%.

Going from `O=C(CSc1nnc(CNC(=O)c2ccc(F)cc2)o1)Nc1nccs1` to `O=C(CCN1C(=O)/C(=C/C=C/c2ccccc2)SC1=S)Nc1nccs1`, the “hERG current change (%, negative = inhibition) at 1uM” value falls from 13.2% to -3%.

First: CCCCOc1c(Cl)cc(C(=O)N(C)CC(=O)Nc2ccc(N3CCOCC3)cc2)cc1OCC
Second: CCOc1cc(C(=O)NCCc2ccc(S(N)(=O)=O)cc2)cc(OCC)c1OCC
The “hERG current change (%, negative = inhibition) at 1uM” value of the first is higher: 9.76% for the first, 3.65% for the second.

Compared with `O=C(NCCCn1cccn1)C1CCC(=O)N(Cc2ccccc2F)C1` (stereo not drawn), `CCOc1ccc(C(=O)NC2CC3CCCC(C2)N3Cc2ccccc2)cc1` (stereo not drawn) is lower in “hERG current change (%, negative = inhibition) at 1uM” value: 7.05% for the first, -20.4% for the second.

Compared with `Cn1c(SCC(=O)Nc2ccc3c(c2)OCCO3)nnc1-c1ccccn1`, `Cc1cccc(COc2coc(CN3CCN(C(=O)c4ccco4)CC3)cc2=O)c1` is lower in “hERG current change (%, negative = inhibition) at 1uM” value: 6.5% for the first, -7.28% for the second.

Compared with `CN(C)CCCOC(=O)c1ccc(Br)cc1`, `COc1ccc(C(=O)NC2CC3CCCC(C2)N3CC(C)C)cc1` (stereo not drawn) is lower in “hERG current change (%, negative = inhibition) at 1uM” value: -6.15% for the first, -13.5% for the second.

Going from `CN1C2CCC1CC(NC(=O)c1ccc([N+](=O)[O-])cc1)C2` (stereo not drawn) to `CC(C)CN1C2CCCC1CC(NC(=O)c1ccc([N+](=O)[O-])cc1)C2` (stereo not drawn), the “hERG current change (%, negative = inhibition) at 1uM” value falls from 12.1% to -70.1%.

Compared with `O=C(NC1CC2CCCC(C1)N2Cc1cccs1)c1ccc([N+](=O)[O-])cc1` (stereo not drawn), `O=C(NC1CC2CCCC(C1)N2Cc1ccccc1)c1ccc([N+](=O)[O-])cc1` (stereo not drawn) is lower in “hERG current change (%, negative = inhibition) at 1uM” value: -78.6% for the first, -82.2% for the second.

Compared with `COCCNC(=S)NC1CC2CCCC(C1)N2Cc1cccs1` (stereo not drawn), `O=C(NC1CC2CCCC(C1)N2Cc1cccs1)N1CCOCC1` (stereo not drawn) is higher in “hERG current change (%, negative = inhibition) at 1uM” value: -1.25% for the first, 3.19% for the second.

Going from `O=C(NC1CC2CCCC(C1)N2Cc1ccccc1)c1cccc(Cl)c1` (stereo not drawn) to `O=C(NC1CCN(CC(=O)N(c2ccccc2)c2ccccc2)CC1)c1ccc([N+](=O)[O-])cc1`, the “hERG current change (%, negative = inhibition) at 1uM” value falls from -12.1% to -78.6%.

Compared with `CC1CCCCC1NC(=O)CN1CCC(NC(=O)c2ccc([N+](=O)[O-])cc2)CC1` (stereo not drawn), `Cc1ccccc1NC(=O)C1CCCN1C(=O)NC1CCCCC1` (stereo not drawn) is higher in “hERG current change (%, negative = inhibition) at 1uM” value: 12.1% for the first, 17.4% for the second.

First: O=C(N1CCC(n2nc(-c3ccccc3)oc2=O)CC1)C1(c2ccc(Cl)cc2)CC1
Second: COc1ccccc1CN1CCC(CNS(=O)(=O)c2cc(-c3cc(C)no3)ccc2OC)CC1
The “hERG current change (%, negative = inhibition) at 1uM” value of the first is higher: 7.63% for the first, -33.2% for the second.

Compared with `COCCNC(=O)c1c[nH]n2c(=O)cc(C3CCN(C(=O)OC(C)(C)C)CC3)nc12`, `Cc1ccc(-c2nc(CS(=O)(=O)CC(=O)NCCN3CCCC3)c(C)o2)cc1` is lower in “hERG current change (%, negative = inhibition) at 1uM” value: 9.37% for the first, 7.76% for the second.

First: Cc1ccc(C)c(COc2coc(CN3CCN(C(=O)c4ccco4)CC3)cc2=O)c1
Second: COc1cccc(CCN2CCC(CNS(=O)(=O)c3cc(-c4cc(C)no4)ccc3C)CC2)c1
The “hERG current change (%, negative = inhibition) at 1uM” value of the first is lower: -95.9% for the first, -20.1% for the second.

First: COc1ccc(Nc2nnc(SCC(=O)N3CCCC3)s2)cc1
Second: COc1cccc(CCN2CCC(CNS(=O)(=O)c3cc(-c4cc(C)no4)ccc3OC)CC2)c1
The “hERG current change (%, negative = inhibition) at 1uM” value of the first is higher: 7.15% for the first, -66.3% for the second.

First: COc1ccc(-c2cc(C)no2)cc1S(=O)(=O)N(C)c1ccc(C)cc1
Second: COc1ccc(-c2cc(C)no2)cc1S(=O)(=O)N(C)c1cccc(C)c1
The “hERG current change (%, negative = inhibition) at 1uM” value of the first is higher: 4.37% for the first, -62.5% for the second.
